Screening results as filed in PubChem BioAssay.
Shown are actives, neighbours in structure and some others; about 19% of the full set was active somewhere.
DT40 TDP1 CPT: qHTS for Inhibitors of human tyrosyl-DNA phosphodiesterase 1 (TDP1): qHTS in cells in presence of CPT | Potency, µM (doses to about 46.2 µM), for the others: at the top dose activity change, negative = growth inhibition, actives largely listed as inhibitors | chicken DT40 Tdp1-/-;hTDP1 cells + 20 nM CPT, ATP luminescence, 48 h | 12% of 420,000 active | AID 686979, 2013; further: potency means the concentration at half of the fitted maximal effect; nearly all actives have a fitted effect of over 55% in size
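Cell growth measured by CellTiter-Glo luminescence after a minimum 48 h, 37 C compound exposure with 20 nM CPT in Tdp1-knockout DT40 cells stably expressing hTDP1, seeded 400/well; qHTS titration format.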
ELG1 DNA repair: qHTS screen for small molecules that inhibit ELG1-dependent DNA repair in human embryonic kidney (HEK293T) cells expressing luciferase-tagged ELG1; 2.3% of 330,000 active; HEK293T ELG1-luciferase reporter, luminescence, 16 h; DNA damage induced by 5-fluorouridine; Potency, µM (doses to about 46.1 µM), for the others: at the highest dose activity change, negative = inhibition, hits mostly inhibitors; further: potency means the concentration at half of the fitted maximal effect; nearly all actives have a fitted effect of over 55% in size
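Reporter activity after DNA damage by 5-fluorouridine is monitored. Compound-treated cells incubate 16 hr at 37 °C, then ONE-Glo is added for 30 min before luminescence reading.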
IL-1B inflam inh: qHTS for Inhibitors of Inflammasome Signaling: IL-1-beta AlphaLISA Primary Screen. THP-1 LPS/ATP IL-1B secretion, AlphaLISA, 16 h; active compounds read low. activity change, % at 57.5 µM. 4.7% of 360,000 active; in the data active means activity change below about -50%; inconclusive means mostly about -30% to -49%
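THP-1 cells pretreated 1 hr with compounds (up to 57.5 uM final), then stimulated with LPS (250 ng/mL final) plus ATP (1.25 mM final); secreted IL-1B measured by AlphaLISA after 16 hr, decreased signal indicating inhibition.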
HT1080 IDH1KD tx: qHTS for induction of synthetic lethality in tumor cells producing 2HG: qHTS for the HT-1080-IDH1KD cell line; Potency, µM (highest dose often 46.1 µM), inactives show at the highest dose activity, negative = toxicity, most hits filed as cytotoxic; HT-1080 IDH1 knockdown viability, ATP luminescence, 48 h; 2% of 360,000 active;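 further: potency means the concentration at half of the fitted maximal effect; 0% = DMSO wells and -100% = cell-free medium wells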
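CellTiter-Glo luminescence after 48 h compound exposure at 37 degrees C of IDH1-knockdown HT-1080 cells in 5% FBS RPMI. %Activity scaled between DMSO wells and cell-free media wells, with curves fitted and assigned curve classes.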
HT1080-NT tox: qHTS for induction of synthetic lethality in tumor cells producing 2HG: qHTS for the HT-1080-NT fibrosarcoma cell line. HT-1080-NT fibrosarcoma viability, CellTiter-Glo ATP luminescence, 48 h. Potency, µM (doses to about 46.1 µM), for the others: top-dose activity, negative = less viability, usual class: cytotoxic. 1.6% of 360,000 active;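 further: NT is the 2HG producing partner of a matched IDH1 knockdown line; potency means the concentration at half of the fitted maximal effect; 0% = DMSO-treated cells and -100% = media-only wells without cells; nearly all actives have a fitted effect of over 55% in size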
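Viability of the 2HG-overproducing fibrosarcoma line after 48 hours of compound exposure at 37 degrees C was determined by luminescence with CellTiter-Glo, and concentration-effect curves were then fitted and categorized.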
TDP1 cell noCPT: qHTS for Inhibitors of human tyrosyl-DNA phosphodiesterase 1 (TDP1): qHTS in cells in absence of CPT | DT40 Tdp1-/- hTDP1 cells, no CPT, ATP luminescence, 48 h | Potency, µM (titrated, usually from 46.2 µM), inactives show at the highest dose activity change, negative = growth inhibition, actives largely listed as inhibitors | 15% of 420,000 active; further: potency means the concentration at half of the fitted maximal effect; nearly all actives have a fitted effect of over 55% in size
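Growth of hTDP1-complemented DT40 Tdp1-knockout cells is measured by ATP luminescence after at least 48 hr compound exposure at 37 °C, with DMSO substituting for the 20 nM CPT used in the parallel screen.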
Active calls of the source: *; ? = inconclusive; . = no result given; ! = not confirmed by another sample. Unless noted, the call rests on the fitted dose curve; in most records, active means well fitted curve in the direction sought with a large enough effect; inconclusive means small, poorly fitted or top-dose-only effect, or another doubt; inactive means no such curve, though single readings can be large; an effect the other way counts as inactive or inconclusive. Unless noted, on the % scale 0 is the no-effect control and ±100 the full control effect.

SMILES	DT40 TDP1 CPT	ELG1 DNA repair	IL-1B inflam inh	HT1080 IDH1KD tx	HT1080-NT tox	TDP1 cell noCPT
CSc1ccccc1CNC(=O)C1(C)CCCN1CC(C)C (stereo not given)	26µM*	.	24	-12%	3%	23µM*
COc1cc([N+](=O)[O-])cc(/C=N/NC(=O)C(C)Nc2cccc3ccccc23)c1O (stereo not given)	16µM*	?	55	18µM*	?	?
CCN1CCN(C(=O)C2CCN(S(=O)(=O)c3ccc(Br)cc3)CC2)CC1	2%	11%	-5	-2%	-1%	?
CN(C)c1ccc(-c2nn3c(-c4cc(-c5ccccc5)n[nH]4)nnc3s2)cc1	5µM*	.	.	.	.	3.2µM*
O=C(NCc1ccccc1)c1ccc(N2CCC3(CC2)CC(c2ccc(Cl)cc2)=NO3)c([N+](=O)[O-])c1	6.5µM*	?	?	-1%	-4%	?
CC(=O)Nc1ccc(S(=O)(=O)N2CCN(c3cc(C(F)(F)F)ccn3)CC2)cc1	18µM*	?	-10	-5%	-8%	16µM*
CCc1ccc(C(C)NC(=O)COC(=O)c2ccc(-n3cnnn3)cc2)cc1 (stereo not given)	9%	0%	-17	8%	2%	0%
FC(F)(F)c1cc(Cl)c2nc(-c3ccccc3)c(Cc3ccsc3)n2c1	-17%	.	10	-8%	-1%	-16%
Cc1sc(NC(=O)c2cccs2)nc1-c1ccccc1	23µM*	?	?	-16%	-13%	?
O=C(c1ccc(Cl)c(Cl)c1)N1CCC(=O)N([C@H](COCc2ccccc2)Cc2ccccc2)CC1	21µM*	.	-13	?	?	18µM*
Cc1cc(C)c(C)c(S(=O)(=O)NCc2ccc(C(=O)N3CCN(C)CC3)cc2)c1C	-29%	?	18	-15%	3%	-11%
Cc1ccccc1OCC(=O)NC(C)c1ccccc1 (stereo not given)	?	?	-2	-4%	-1%	?
O=C1NC(=S)SC1=Cc1cc(Br)ccc1O	29µM*	.	?	-10%	-14%	-13%
CCCCc1nn2c(=O)cc(COC(=O)c3ccc(NC(=O)c4cccc(OC)c4)cc3)nc2s1	5%	.	.	.	.	-7%
CCN(CC)C(=O)c1cccnc1	6%	.	.	.	.	-19%
COc1ccc(-c2nc3c(c(=O)c4ccccc4n3C)c(=O)n2Cc2ccccc2)cc1	-24%	1%	0	14%	10%	-19%
CCCCc1c(O)nc(SCC(=O)c2ccccc2)n(-c2ccccc2)c1=O	2.9µM*	16%	25	7%	2%	2.6µM*
CCC1CN(C(=O)N2CCC(C(=O)N(C)Cc3ccccc3)CC2)c2ccccc2O1 (stereo not given)	?	.	.	.	.	15µM*
CCOc1ccccc1C1CC(=O)Nc2cc(C)c(C)cc21 (stereo not given)	2.6µM*	-9%	57	15µM*	?	4.1µM*
COCCCNC(=O)c1ccc(-c2nc(CS(=O)(=O)c3ccc(C)cc3)c(C)o2)cc1	?	.	.	.	.	16µM*
CN(c1ccc(/C=C/c2ccccc2)cc1)P1(=O)NCCCO1 (stereo not given)	-16%	.	.	.	.	-9%
C[C@H](O)[C@@H]1CN2CCc3c([nH]c4ccccc34)[C@@H]2C[C@@H]1N(C)C(=O)OCc1ccccc1	?	.	-18	?	?	?
Cn1c(-c2ccc(Cl)cc2)cnc1NCc1cc2c(cc1[N+](=O)[O-])OCO2	?	-13%	-82*	-4%	-13%	?
Cc1ccc(NC(=O)c2cc(S(=O)(=O)N3CCOCC3)ccc2Cl)cc1S(=O)(=O)N1CCOCC1	?	.	31	6%	-1%	?
O=C1C=C(c2ccccc2C(F)(F)F)C[C@@H](c2ccc3c(c2)OCO3)C1	?	?	-13	-30%	?	18µM*
SMILES	DT40 TDP1 CPT	ELG1 DNA repair	IL-1B inflam inh	HT1080 IDH1KD tx	HT1080-NT tox	TDP1 cell noCPT
N=C1SCC(=O)N1c1ncc(Cc2cccc(Cl)c2)s1	?	?	-103*	-22%	-22%	?
O=C(Cc1ccc(Br)cc1)Nc1cccc(S(=O)(=O)N2CCCCC2)c1	?	.	-6	?	-29%	15µM*
CC1(C)C(=O)OC(/C=C\c2cccc([N+](=O)[O-])c2)C(C)(C)C1=O (stereo not given)	7%	-5%	9	9%	3%	2%
Cc1cccc(Cn2cc(C(=O)Nc3cc(F)ccc3F)ccc2=O)c1	?	.	.	.	.	16µM*
COC(=O)[C@]12CCCCC=C1N(Cc1cccc3ccccc13)C(=O)[C@H](CC(=O)N1CCCCC1)C2	?	.	15	?	?	23µM*
Cc1cc(N2CCN(C)CC2)nc2ccc(NC(=O)c3ccccc3F)cc12	18µM*!	?	-56*	?	-19%	?
COc1ccc(OC)c(CNS(=O)(=O)c2ccc(-c3coc(C)n3)cc2)c1	?	.	.	.	.	21µM*
CC(C)CN1CCCC2(CCN(C(=O)c3cccc(F)c3)CC2)C1	1%	.	.	.	.	-9%
O=C1CC(CC(=O)N2CC3CCCC2C3)(c2cccc(F)c2)C(=O)N1Cc1cccnc1 (stereo not given)	?	.	.	.	.	18µM*
O=C(CN1CCN(S(=O)(=O)N2CCCCC2)CC1)Nc1cc(Cl)cc(Cl)c1	-25%	?	-65*	-15%	-6%	?
O=c1[nH]c(/C(=N\O)c2ccccc2)no1	?	?	-17	-4%	-6%	15µM*
Cc1cccc(C(=O)Nc2ccc(S(=O)(=O)N3CCC(c4nc5ccccc5s4)CC3)cc2)c1	-22%	.	.	.	.	?
CC(C)CNc1cc(Cl)c(S(=O)(=O)NCC(C)C)cc1C(=O)O	-8%	-1%	26	12%	-1%	-28%
